# From PubChem BioAssay
# BAZ2B inh – BAZ2B (human) inhibition; AID 504333; Potency, µM (doses to about 114 µM), for the others: top-dose activity change, negative = inhibition, hits mostly inhibitors; 360,000 tested, 4.4% active; AlphaScreen BAZ2B-H3K14Ac peptide displacement; note: % is set by controls: 0 for no effect and ±100 for the full control effect; nearly all actives have a fitted effect of over 60% in size
#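 AlphaScreen displacement of biotin-H3(5-23)K14Ac peptide (50 nM final) from BAZ2B (50 nM final) in PBS pH 7.4, 0.01% Tween-20; complex preformed 30 min RT, then compounds (top 110 uM) 30 min RT, beads 20 min dark.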
# PLK1 PBD inh – PLK1 (human) polo-box domain binding inhibition; Potency, µM, for inactives: max response, negative = inhibition, most hits filed as inhibitors; 360,000 tested, 2.8% active; Plk1 PBD binding of FITC phosphopeptide, fluorescence polarization; P53350; note: series mostly up to about 57 µM; % is set by controls: 0 for no effect and ±100 for the full control effect; nearly all actives have a fitted effect of over 65% in size
# G9a block – blocks human histone lysine methyltransferase G9a; Q96KQ7; G9a H3K9 monomethylation, AlphaScreen, 2 h; 350,000 tested, 8.8% active; Potency, µM (highest dose often 102 µM), inactives show at the top dose activity, negative = inhibition, hits mostly inhibitors; note: % is set by controls: 0 for no effect and ±100 for the full control effect; nearly all actives have a fitted effect of over 75% in size
#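 Methyltransferase reactions run at room temperature for 2 h (20 nM enzyme, 500 nM biotin-H3K9 peptide, 20 uM SAM) after a 15 min compound preincubation; product detected by AlphaScreen beads and anti-H3K9me1 antibody.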
# JMJD2A Tudor – JMJD2A Tudor domain (human) inhibition | AlphaScreen JMJD2A-Tudor / H3K4me3 peptide binding | Potency, µM (top dose mostly 114 µM), for the others: at the highest dose activity change, negative = inhibition, actives largely listed as inhibitors | 390,000 tested, 4.4% active | AID 504339; note: % is set by controls: 0 for no effect and ±100 for the full control effect; nearly all actives have a fitted effect of over 50% in size
# HP1b binding inh – HP1-beta chromodomain-methylated histone interaction inhibition. P83916. AlphaScreen HP1-beta / biotin-H3K9me3 peptide binding. Potency, µM (doses to about 114 µM), for the others: top-dose activity change, negative = inhibition, hits mostly inhibitors. 390,000 tested, 0.56% active. AID 540317; note: nearly all actives have a fitted effect of over 70% in size
#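 HP1-beta protein (50 nM final) preincubated 30 min at room temperature with biotinylated H3(1-18)K9me3 peptide (50 nM) in PBS pH 7.4, 0.01% Tween-20, then compound added for 30 min. AlphaScreen streptavidin donor/nickel chelate acceptor beads (10 ug/mL final), 30 min dark, luminescence read.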
# 12-LOX inh – inhibitors of human 12S-lipoxygenase ALOX12 | Potency, µM (highest dose often 108 µM), for the others: top-dose activity change, negative = inhibition, actives largely listed as inhibitors | purified 12hLO, xylenol orange hydroperoxide absorbance | P18054 | 580,000 tested, 1.1% active; note: % is set by controls: 0 for no effect and ±100 for the full control effect
#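 Purified human 12hLO at 150 nM in 25 mM Hepes, 0.01% Triton X-100, pH 7.0, preincubated 15 min at room temperature with compound. Reaction started with 40 uM arachidonic acid, 30 min at room temperature. Hydroperoxide measured by Fe-xylenol orange, 573/405 nm absorbance ratio.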
# Active calls of the source: *; ? = inconclusive; / = not tested or not shown; [ ] = remark or other dose. Sampled rows, rich in hits. Any-hit rate of the full collection: about 9%. Calls come from the whole dose curve; as a rule, active = well fitted curve in the direction sought with a large enough effect; inconclusive = small, poorly fitted or top-dose-only effect, or another doubt; inactive = no such curve, though single readings can be large; an effect the other way counts as inactive or inconclusive. Potency is the fitted concentration of half-maximal effect.
SMILES,BAZ2B inh,PLK1 PBD inh,G9a block,JMJD2A Tudor,HP1b binding inh,12-LOX inh
N#CC1=C(N)Oc2cc(O)c(Cl)cc2C1c1ccccc1F (stereo not drawn),-11.5%,-1.8%,50.1µM*,-13.4%,25.7%,?
CCCCN(C(=O)c1cc(Cl)nc2ccccc12)c1c(N)n(Cc2ccccc2)c(=O)[nH]c1=O,-5.5%,-9.4%,50.1µM*,-12.3%,18.1%,?
COc1ccc(CC(=O)NNC(=O)c2cccs2)cc1OC,-6.4%,-7.7%,2.5%,31.6µM*,16.2%,0.6%
Cc1cc(C(=O)N/N=C/c2cccn2C)no1,-28.8%,-13.3%,-4.0%[59 µM],-9.1%,7.7%,-17.4%
CCC(=O)c1c[nH]c(C(=O)NCc2ccccc2OC)c1,79.4µM*,-25.8%,-0.1%,-10.6%,38.5%,-6.1%
O=C(O)c1cc(S(=O)(=O)Nc2cccc3ccccc23)c(Cl)cc1Cl,-38.3%,?,56.2µM*,79.4µM*,-12.5%,0.0%
CC1=C(C(=O)Nc2cc(C(=O)N3CCN(c4cccc(C)c4)C(C)C3)ccc2C)SCCO1 (stereo not drawn),?,-6.1%,35.5µM*,?,-7.4%,-0.2%
CCOc1ccc(S(=O)(=O)N(CC(=O)N/N=C/c2ccc(-c3ccc([N+](=O)[O-])cc3)o2)c2ccccc2)cc1,22.4µM*,-10.1%,1.58µM*,28.2µM*,-21.5%,31.6µM*
CCn1cc([N+](=O)[O-])c(C(=O)N2N=C(c3ccc(OC)cc3OC)CC2c2ccccc2O)n1 (stereo not drawn),-2.5%,-9.2%,44.7µM*,?,?,-6.8%
CC(=O)Nc1cc(O)c2nonc2c1O,/,/,/,25.1µM*,?,/
O=C(NCc1ccccc1)/C(=C\c1ccccc1)NC(=O)c1ccco1,-11.3%,-7.8%,26.5%,-20.3%,20.6%,9.2%
COc1ccc(CNC(=O)N2CCC(c3noc(-c4ccncc4)n3)C2)cc1 (stereo not drawn),/,/,/,/,/,7.1%
CCCN1C2CCCC1CC(NC(=S)Nc1cc(C)ccc1C)C2 (stereo not drawn),9.5%,0.1%,15.7%[59 µM],-14.4%,17.5%,0.0%
Cc1nc2ccccc2c(C)c1C(=O)c1ccc(Cl)cc1,/,/,/,/,/,7.94µM*
O=[N+]([O-])/C(C(Cl)=C(Cl)Cl)=C1\Nc2ccccc2O1,50.1µM*,?,35.5µM*,39.8µM*,?,0.0%
Cc1cc(=S)nc(-c2ccccn2)[nH]1,?,?,?,?,-3.2%,?
CC(C)C(C)NC(=O)COC(=O)c1cccc(C(=O)OCC(=O)NC(C)C(C)C)n1 (stereo not drawn),?,6.3%,10µM*,?,29.3%,-0.1%
Cc1cc(C)c(OCCN2CCCC2)c(Cl)c1,-32.0%,-7.7%,44.7µM*,-100.4%,-22.2%,-11.3%
CCc1ccc(-c2cc(C(=O)NN3CCOCC3)c3ccccc3n2)s1,-31.0%,-19.8%,?,1.4%,21.8%,-22.6%
O=C(O)CCCCCCCCc1cn(Cc2ccc(C(=O)c3ccccc3)cc2)nn1,-5.3%,-17.7%,-9.4%,-23.4%,24.1%,-3.7%
O=C(Nc1ccccn1)c1ccc2c(c1)OCO2,-15.8%,2.1%,50.1µM*,-5.5%,42.5%,-17.7%
NS(=O)(=O)c1ccc(NC(=S)Nc2ccc(F)c(F)c2)cc1,2.0%,-1.8%,13.3%[59 µM],-12.5%,36.7%,-16.5%
OCc1ccc(-c2nn(Cc3ccccc3)c3ccccc23)o1,39.8µM*,-13.4%,21.2µM*,-18.7%,12.1%,?
CCOc1ncccc1C(=O)N1CCc2onc(-c3ccccc3F)c2C1,/,/,/,/,/,5.8%
Cc1cc(NC(=O)CCN2CCN(C/C=C/c3ccccc3)CC2)ccc1Br,?,8.1%,21.5%[0.501 µM],-28.6%,1.3%,6.31µM*
CNCc1ccccc1Sc1ccc(O)c(O)c1,?,?,12.6µM*,79.4µM*,?,3.4%
CNS(=O)(=O)c1cc(N)ccc1C,-4.9%,-9.3%,0.2%,-18.9%,14.4%,-9.6%
O=C(C1CCN(Cc2ccccc2)CC1)N1CCN(C/C=C/c2ccccc2)CC1,?,-2.3%,14.1µM*,?,?,?
